Compound activity: PubChem BioAssay, National Center for Advancing Translational Sciences (NCATS)
L3MBTL1 inh – blocks human L3MBTL1; AlphaScreen L3MBTL1–H3K9me1 peptide binding; Potency, µM (series often up to 57.1 µM), most hits filed as inhibitors; hit rate 0.66% among 230,000; AID 485360; also: nearly all actives have a fitted effect of over 60% in size
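L3MBTL1 50 nM + b-AHA-H3(1-15)K9me1 75 nM, 30 min RT; compound added, 30 min RT; streptavidin donor/Ni-chelate acceptor beads 10 ug/mL each final, 30 min RT dark; AlphaScreen read.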
BAZ2B block – BAZ2B (human) inhibition; Q9UIF8; AlphaScreen BAZ2B-H3K14Ac peptide displacement; Potency, µM (top dose mostly 114 µM), actives largely listed as inhibitors; hit rate 4.4% among 360,000; AID 504333; also: nearly all actives have a fitted effect of over 60% in size
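AlphaScreen displacement: compounds (up to 110uM) incubated 30 min at room temperature with a preformed 50 nM BAZ2B/50 nM biotinylated H3K14Ac peptide complex in PBS pH 7.4 with Tween-20. Donor and acceptor beads at 10 ug/mL final added, 20 min light-protected before reading.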
HP1b chromo inh – blocks HP1-beta chromodomain binding to methylated histone tails | AlphaScreen HP1-beta / biotin-H3K9me3 peptide binding | Potency, µM (highest dose often 114 µM), hits mostly inhibitors | hit rate 0.56% among 390,000 | AID 540317; also: nearly all actives have a fitted effect of over 70% in size
Target sequence (P83916 whole entry, looked up): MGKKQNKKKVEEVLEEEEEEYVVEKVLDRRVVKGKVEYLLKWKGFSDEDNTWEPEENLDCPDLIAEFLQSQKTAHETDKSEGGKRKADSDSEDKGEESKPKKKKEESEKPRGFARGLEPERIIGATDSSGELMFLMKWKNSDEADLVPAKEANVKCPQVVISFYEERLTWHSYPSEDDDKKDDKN
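Compound inhibition of the preformed complex between 50 nM HP1-beta and 50 nM biotinylated H3K9me3 peptide was read by AlphaScreen. Buffer was PBS pH 7.4 with 0.01% Tween-20. Incubations ran 30 min at room temperature, with 10 ug/mL donor/acceptor beads.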
JMJD2A Tudor – inhibitors of human JMJD2A Tudor domain; AlphaScreen JMJD2A-Tudor / H3K4me3 peptide binding; Potency, µM (series often up to 114 µM), actives largely listed as inhibitors; hit rate 4.4% among 390,000; AID 504339; also: nearly all actives have a fitted effect of over 50% in size
G9a block – blocks human histone lysine methyltransferase G9a; G9a H3K9 monomethylation, AlphaScreen, 2 h; Potency, µM (titrated, usually from 102 µM), usual class: inhibitors; hit rate 8.8% among 350,000; also: nearly all actives have a fitted effect of over 75% in size
Target sequence (Q96KQ7 913-1193 limits assumed): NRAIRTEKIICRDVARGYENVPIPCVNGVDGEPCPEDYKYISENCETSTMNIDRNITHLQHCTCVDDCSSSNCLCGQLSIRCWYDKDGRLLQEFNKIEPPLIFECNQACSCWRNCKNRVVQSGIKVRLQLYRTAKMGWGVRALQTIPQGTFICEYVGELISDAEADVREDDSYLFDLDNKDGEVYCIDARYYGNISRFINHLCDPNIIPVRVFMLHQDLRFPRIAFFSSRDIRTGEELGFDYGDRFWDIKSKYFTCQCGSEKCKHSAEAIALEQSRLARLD
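Step 1: enzyme (final 20 nM) with compound, 15 min RT. Step 2: substrate peptide 500 nM and SAM 20 uM, 2 h RT. Step 3: anti-H3K9me1 antibody and AlphaScreen beads, 10 min, then plate read.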
Of the large screens only hits and unclear results are named; the others gave an inactive call; ! = not confirmed by another sample. Hits are enriched below; roughly 11% of the tested compounds scored in any of these assays. Calls follow the shape of the dose curve; as a rule, active = well fitted inhibition curve with a large enough effect; inconclusive = small, poorly fitted or top-dose-only effect; inactive = no such curve, though single readings can be large or run the other way.

O=[N+]([O-])c1ccc(C[n+]2cccc3ccccc32)cc1	G9a block 14µM
O=C(c1ccc(NS(=O)(=O)c2ccc(Cl)cc2)cc1)N1CCOCC1	none (no result: L3MBTL1 inh)
COc1ccc(-c2csc(Nc3cc(C)ccn3)n2)cc1OC	BAZ2B block inconclusive, JMJD2A Tudor inconclusive, G9a block 40µM
COC(=O)C1=C(C)OC(N)=C(C#N)C1c1ccsc1 (configuration not stated)	G9a block inconclusive
Cc1ccn2c(Nc3c(C)cccc3C)c(-c3ccsc3)nc2c1	JMJD2A Tudor inconclusive, G9a block 10µM (no result: L3MBTL1 inh)
COC(=O)c1ccc(NC(=O)CSc2ccc(-c3sc(-c4ccccc4)nc3C)nn2)cc1	none (no result: L3MBTL1 inh)
O=C(O)CSc1nnc(Cc2ccccc2)n1-c1ccccc1	G9a block 11µM
O=C(Nc1ccccc1N1CCCCC1)c1cc(S(=O)(=O)N2CCOCC2)ccc1F	none
CC(C)(C)N(Cc1ccccc1)C(=O)COC(=O)CSc1ccc([N+](=O)[O-])cc1	G9a block 40µM
CCOC(=O)c1nc(Nc2ccc(C(=O)O)cc2)c2ccccc2n1	JMJD2A Tudor 28µM, G9a block 40µM
Nn1c(Cc2ccccc2)n[nH]c1=S	JMJD2A Tudor 10µM (no result: G9a block)
Cc1nc2c3ccccc3nc(NNC(=O)CCC(=O)NCCN3CCN(c4ccccc4)CC3)n2n1	BAZ2B block inconclusive (no result: L3MBTL1 inh)
CCOC(=O)c1ccccc1NC(=O)CSc1ncc2c(n1)-c1ccccc1N(CC)S2(=O)=O	none (no result: L3MBTL1 inh)
O=C1CSC(c2ccccc2F)N1 (configuration not stated)	BAZ2B block inconclusive (no result: L3MBTL1 inh, G9a block)
CCOc1ccc(C(=O)C(c2ccccc2)N2CCOCC2)cc1 (configuration not stated)	none
CC(C)=CCc1c(O)cc2oc(C)cc(=O)c2c1O	none (no result: L3MBTL1 inh, BAZ2B block, HP1b chromo inh, JMJD2A Tudor)
Nc1ccn([C@@H]2O[C@H](CO)[C@@H](O)C2O)c(=O)n1 (some centres not stated)	G9a block 11µM! (no result: L3MBTL1 inh)
O=C(O)c1ccc(N2C(=O)CC(SC(=Nc3ccccc3)Nc3ccccc3)C2=O)cc1 (configuration not stated)	none
CCOC(=O)c1noc2nc(C)n(Cc3ccc([N+](=O)[O-])cc3)c(=O)c12	JMJD2A Tudor 20µM (no result: L3MBTL1 inh)
COc1cccc(CC(=O)OC(C)C(=O)Nc2ccc(N3CCOCC3)cc2)c1 (configuration not stated)	G9a block 50µM
COc1cccc(Cn2cnc3c2c(=O)n(C)c(=O)n3C)c1	none (no result: L3MBTL1 inh)
CCC(=O)N1CCc2cc(Br)cc(S(=O)(=O)CCC(=O)N3CCN(c4ccccc4OC)CC3)c21	none (no result: L3MBTL1 inh)
COc1cccc(CN2CCCN(Cc3ccc(F)cc3)S2(=O)=O)c1	G9a block inconclusive (no result: L3MBTL1 inh)
Cc1cccc(C(=O)NC(=S)NNC(=O)COc2c(C)cccc2C)c1	JMJD2A Tudor inconclusive, G9a block 7.9µM
COc1ccc(C2Nc3ccccc3C(=O)N2Cc2ccccc2Cl)cc1COc1ccc(NC(C)=O)cc1 (configuration not stated)	none (no result: L3MBTL1 inh, BAZ2B block, HP1b chromo inh, G9a block)
CC1CCCCN1S(=O)(=O)c1ccc(C(=O)Nc2nnc(C3CC3)o2)cc1 (configuration not stated)	BAZ2B block 50µM (no result: L3MBTL1 inh)
CCOC(=O)C1CCN(CC(O)COCc2ccc(Cl)cc2)CC1 (configuration not stated)	none (no result: L3MBTL1 inh)
COc1ccc(CN2CCC(C(=O)NCCc3ccc(OC)c(OC)c3)CC2)c(OC)c1	none (no result: L3MBTL1 inh)
CC1(c2ccccc2)NC(=O)N(CC(=O)Nc2ccc(N3CCOCC3)cc2N2CCOCC2)C1=O (configuration not stated)	G9a block 56µM
CN1C=CC=C/C1=C1\SC(=S)N(C2CCCCC2)C1=O	BAZ2B block 40µM, JMJD2A Tudor 40µM, G9a block 16µM
CN(C)/C=C/C=C1C(=O)CCCC1=O	L3MBTL1 inh 28.2µM, BAZ2B block 56.2µM, HP1b chromo inh inconclusive, JMJD2A Tudor inconclusive, G9a block inconclusive
Cc1ccc(NC(=O)CN2CCSc3ccc(S(=O)(=O)N4CCCC4)cc32)cc1	none (no result: L3MBTL1 inh)
Cc1noc(C)c1S(=O)(=O)N(C)C[C@H]1Oc2c(cccc2N(C)C)C(=O)N([C@H](C)CO)C[C@@H]1C	none (no result: BAZ2B block, G9a block)
O=C(O)c1nc2ccccc2nc1C(=O)O	BAZ2B block 79µM, JMJD2A Tudor 20µM, G9a block inconclusive
CCSc1nnc(NC(=O)c2cccnc2Cl)s1	none
COc1ccc(-c2c(C)c3ccc(O)c(CN4CCN(CCO)CC4)c3oc2=O)cc1OC	none (no result: L3MBTL1 inh)
CC(C)OCCCNC1=C(Cl)C(=O)c2ccccc2C1=O	BAZ2B block 10µM, HP1b chromo inh 35µM, JMJD2A Tudor 40µM (no result: G9a block)
Cc1ccc(N(CC(=O)N(C)Cc2ccccc2)S(C)(=O)=O)cc1C	none
O=C(Nc1ccccn1)c1ccc2ccccc2c1O	G9a block 32µM
CCN(CC)S(=O)(=O)c1cccc(NC(=O)C2SC(=Nc3ccc(C)cc3C)C(C(=O)NCC3CCCO3)=C2N)c1 (configuration not stated)	none (no result: L3MBTL1 inh)
CN(C)S(=O)(=O)c1cccc(NC(=S)NNC(=O)c2cc3ccccc3cc2O)c1	BAZ2B block inconclusive, JMJD2A Tudor 40µM, G9a block inconclusive
CCOC(=O)C1CCN(C(=O)Cn2nc(CC)n3c(cc4occc43)c2=O)CC1	none (no result: L3MBTL1 inh)
S=c1[nH]c(=S)c2[nH]cnc2[nH]1	none (no result: L3MBTL1 inh, BAZ2B block, G9a block)
COCCn1c(=S)[nH]c2cc(C(=O)N3CCN(Cc4ccccc4)CC3)ccc2c1=O	none (no result: L3MBTL1 inh, BAZ2B block, G9a block)
CCNCc1ccccc1OCc1ccccc1	none
O=C1NN(c2ccccc2)C(=O)/C1=C\c1cccn1-c1ccc(Cl)c([N+](=O)[O-])c1	JMJD2A Tudor inconclusive (no result: L3MBTL1 inh)
COc1ccc2[nH]c(C(=O)O)c(NS(=O)(=O)c3ccc(C)cc3C)c2c1	G9a block 40µM (no result: L3MBTL1 inh)
COc1ccc(-c2csc(Nc3cccnc3)n2)cc1OC	G9a block 50µM
Nc1nn2c(-c3ccccc3)cc(=O)[nH]c2c1N=Nc1ccc(Br)cc1	HP1b chromo inh inconclusive, JMJD2A Tudor 28µM
